# Mtb BioA inh = BioA (M. tuberculosis) enzyme inhibition; AID 602481; purified M. tuberculosis BioA enzyme, plate reader; 0.096% of 360,000 active; inhibition, % at 9.99 µM; in the data active means inhibition above about 40%; inconclusive means no clear call, values can overlap the other calls
# PriA SSB inh = K. pneumoniae PriA-SSBct interaction inhibition | AlphaScreen SSBct-PriA binding, biotinylated peptide | inhibition, % at 33 µM | 0.6% of 430,000 active | AID 1272365; in the data active means inhibition mostly above about 37%, no sharp cut-off; inactive means mostly below about 20%
# Mtb hypoxia rep = reduces hypoxia-regulated biosensor signal in M. tuberculosis. fluorescence inhibition, % (concentration not given with the values). 0.1% of 300,000 active. M. tuberculosis hypoxia-regulated fluorescent reporter, fluorescence; in the data active means fluorescence inhibition mostly above about 23%, no sharp cut-off; inactive means mostly below about 17%
# FadD28 FP inh = blocks FadD28 binding to the bisubstrate probe. fluorescence polarization. inhibition, % at 12.5 µM. 0.22% of 360,000 active; in the data active means inhibition above about 8.5%, passing the limit was not always enough; inconclusive means no clear call, values can overlap the other calls
# PrP UTR inh = suppresses PrP 5' UTR mRNA reporter expression; cell-based PrP 5' UTR mRNA reporter, plate reader; inhibition, % (concentration not given with the values); 0.35% of 340,000 active; AID 488862; in the data active means inhibition above about 52%
# TcdB GH inh = blocks C. difficile toxin B glycohydrolase activity. 0.24% of 350,000 active. TcdB glycohydrolase enzymatic assay, plate reader. P18177. inhibition, % at 9.99 µM; in the data active means inhibition above about 10%
# PrP 5UTR single = prion 5' UTR mRNA inhibition, cherry-pick retest | shares compounds with PrP UTR inh | cell-based prion protein 5' UTR reporter, plate reader | inhibition, % at 2.5 µM | 48% of 1,100 active | AID 504592; in the data active means inhibition above about 54%; inconclusive means no clear call, values can overlap the other calls
# A number is an active result; 0 = inactive; ? = inconclusive; - = not tested or not shown. A selection: hits, their analogues and other compounds. The true share with any hit is near 1%.
SMILES,Mtb BioA inh,PriA SSB inh,Mtb hypoxia rep,FadD28 FP inh,PrP UTR inh,TcdB GH inh,PrP 5UTR single
Oc1[nH]c2ccccc2c1N=Nc1ccccn1,-,0,-,0,0,0,-
O=C(Nc1ccncc1)C1COc2ccccc2O1 (stereo unspecified),0,0,-,0,0,-,-
O=c1cnnc(NN=Cc2c[nH]c3ccccc23)[nH]1,-,0,0,-,-,-,-
CCOc1ccc(N=CC2=C(O)CC(C)(C)CC2=O)cc1,0,0,0,0,0,-,-
COc1ccc(OC)c(-c2nnc3n2N=C(c2ccc(OC)c(OC4CCOC4)c2)CS3)c1 (stereo unspecified),0,0,0,0,72,0,81
Cc1c(C(=O)N/N=C/c2ccc(Cl)cc2)[nH]c2ccc(Cl)cc12,-,-,-,0,61.2,0,78.2
C=CC(=O)Nc1cccc(Oc2ccnc3[nH]ccc23)c1,0,0,-,0,0,-,-
C[C@H]1CN([C@@H](C)CO)C(=O)c2cc(NC(=O)C3CC3)ccc2O[C@@H]1CN(C)Cc1ccc(Cl)c(Cl)c1,0,-,-,-,-,0,-
COc1ccccc1CCc1nnc(CCC(=O)N(C)Cc2cccc3ncccc23)o1,-,0,0,0,57.7,0,0
COc1cc([N+](=O)[O-])ccc1NC(=O)COC(=O)C=C(C)C,0,0,0,0,61.1,0,0
COc1ccc(C(NC(=O)c2cccnc2)c2cc(Cl)c3cccnc3c2O)cc1OC (stereo unspecified),0,0,0,0,88.7,-,0
CO[C@@H]1CC[C@@H]2CCOc3c(C#N)cccc3C(=O)N(C)C[C@@H](OC)[C@H](C)C(=O)N(C)C[C@@H]1O2,0,-,-,-,-,0,-
O=c1[nH]c2ccc(S(=O)(=O)N3CCCCC3)cc2o1,0,0,0,0,0,0,-
O=[N+]([O-])c1cccc2nc3ccccc3c(NCCCn3ccnc3[N+](=O)[O-])c12,-,0,-,0,87.1,0,95.2
CC(C)(O)/C=C/C(=O)[C@](C)(O)C1[C@H](O)C[C@@]2(C)C3CC=C4C(C[C@H](O)[C@@H](O)C4(C)C)[C@]3(C)C(=O)C[C@]12C (stereo partly specified),0,-,-,0,64.6,-,74.9
FC(F)(F)c1ccccc1-n1ccnc1,0,0,0,0,60,0,0
O=C(Nc1ccc(OCc2ccccc2Cl)cc1)c1cccnc1,0,0,0,0,66,0,71
O=C1Nc2ccc(S(=O)(=O)N3CCOCC3)c3cccc1c23,0,0,0,0,0,-,-
CC(=O)Nc1cccc(NC(=O)CSC2=Nc3cccnc3Nc3ccccc32)c1,-,0,-,-,-,-,-
COc1ccc(NC(=O)c2ccc(N(C)S(C)(=O)=O)cc2)cc1OC,0,0,0,0,0,0,-
Cc1ccc(NC(=O)c2cc3ccccc3oc2=N)cc1,0,0,0,0,67,0,0
Cc1ccc(C(=O)NN=Cc2ccccc2[N+](=O)[O-])cn1,-,-,0,-,-,-,-
CC(=O)Nc1cc(C)ns1,-,0,-,0,68.8,0,?
CC1OC(OC2C=C3CCC4C(CCC5(C)C(c6ccc(=O)oc6)CCC45O)C3(C)CC2)C(O)C(OC2OC(CO)C(O)C(O)C2O)C1O (stereo unspecified),-,0,-,0,93,0,92
CCC1(c2ccccc2)NC(=S)N(c2ccc(C)cc2)N1 (stereo unspecified),0,0,0,0,76,0,0
SMILES,Mtb BioA inh,PriA SSB inh,Mtb hypoxia rep,FadD28 FP inh,PrP UTR inh,TcdB GH inh,PrP 5UTR single
COc1ccc(NC(=O)COC(=O)Cc2c[nH]c3ccccc23)cc1OC,-,0,0,0,68.4,0,0
CC(O)(CNC(=O)C(=O)Nc1ccc(OC(F)(F)F)cc1)c1cc2ccccc2s1 (stereo unspecified),-,0,-,-,-,-,-
CC(=O)C[C@H](O)CC(=O)[C@H]1OC(=O)[C@H](C)CCCCc2ccccc21,0,0,0,0,66,0,0
Cc1ccc(S(=O)(=O)CC(=O)Nc2ccc(S(=O)(=O)Nc3ccccn3)cc2)cc1,-,0,0,0,80.2,0,0
Cc1ccc(C)c(N2CCN(C(=O)c3cc(S(=O)(=O)N4CCOCC4)cn3C)CC2)c1,0,0,0,0,0,0,-
CCOC(=O)NC1CCc2cc(OC)c(OC)c(OC)c2-c2ccc(SC)c(=O)cc21 (stereo unspecified),-,0,-,0,57.7,0,86.3
Cc1ccc(-n2cccn2)c([C@@H]2C[C@H]3CN(C)C(=O)[C@]34CCCN24)c1,-,0,0,0,67.5,0,0
O=C(Nc1nc2cc3c(cc2s1)OCCO3)C1=COCCO1,0,0,0,0,91.5,0,86.0
CCOc1ccc(C2NC(=O)c3ccccc3O2)cc1OC (stereo unspecified),0,0,0,0,0,0,-
CC1=C(C(=O)Nc2ccc(CC(=O)NCc3ccc(OC(C)C)cc3)cc2)SCCO1,0,0,0,0,71.6,0,86.6
COc1ccc(C(C)=O)cc1CSc1nnc(-c2ccncc2)o1,0,0,0,0,0,0,-
Cc1csc(NC(=O)c2ccc(N3CCCC3=O)cc2)n1,-,0,0,0,55.5,0,?
Cc1nn(-c2nc3ccccc3[nH]2)c(=O)c2ccccc12,-,0,0,0,92.7,0,95.1
COc1ccc(C2=Nn3c(nnc3-c3ccccc3OC)SC2)cc1OC,0,0,0,0,56,-,77
O=C(Nc1ccc2c(c1)N(C(=O)C1CC1)CC2)c1ccc(F)c(F)c1,-,0,-,-,-,-,-
Cc1ccc2c(CC(=O)OCc3csc(C)n3)coc2c1,0,0,0,0,0,-,-
COc1cc(OC)c(NC(=O)Cn2cnc3sc(C)c(S(=O)(=O)N4CCOCC4)c3c2=O)cc1Cl,0,0,0,0,0,0,-
COc1cccc2[nH]c(C(=O)NCCCN3CCCC3=O)cc12,0,0,0,0,0,0,-
CCC1(O)C(=O)OCc2c1cc1n(c2=O)Cc2cc3c(N)cccc3nc2-1 (stereo unspecified),-,0,-,0,53,0,90
C=C1CC(Cn2cc(Br)c(=O)[nH]c2=O)(c2ccc(-c3ccccc3)cc2)OC1=O (stereo unspecified),-,0,-,0,60.6,0,72.3
OCCCNc1cc(-c2ccnc(Nc3cccc(Cl)c3)n2)ccn1,0,0,0,0,82,0,84
O=C(O)CSCC(=O)Nc1ccc(C2CCCCC2)cc1,0,0,0,0,52.7,-,54.4
CCOC(=O)C1CCCN(C(=O)c2cc(-c3ccco3)nc3ccccc23)C1 (stereo unspecified),0,0,0,-,0,0,-
C[C@H]1CCC/C=C/[C@@H]2C[C@H](O)C[C@H]2[C@@H](O)/C=C/C(=O)O1,-,0,-,0,86.4,0,90.8
CCCCNCCCOc1cccc(Cl)c1Cl,-,0,0,0,0,0,-
SMILES,Mtb BioA inh,PriA SSB inh,Mtb hypoxia rep,FadD28 FP inh,PrP UTR inh,TcdB GH inh,PrP 5UTR single
COC1C=CC=C(C)C(=O)NC2=CC(=O)C(N)=C(CC(C)CC(OC)C(O)C(C)C=C(C)C1OC(N)=O)C2=O (stereo unspecified),-,0,-,0,76,0,82
CCn1c2ccccc2c2cc(NC(=O)COC(=O)c3ccc(NC(=O)CC#N)cc3)ccc21,-,0,0,0,0,0,-
COc1cc2c(c(OC)c1OC)-c1ccc(O)cc1C(NC(C)=O)CC2 (stereo unspecified),0,0,0,0,72.6,0,87.2
CCOc1ccc(NC(=O)CSc2nc3[nH]ncc3c(=O)n2-c2ccccc2CC)cc1,-,0,-,-,-,-,-
Cc1cccc2cc(C#N)c(SCC(=O)N3CC(=O)Nc4ccccc43)nc12,0,0,-,0,64,-,81
Nc1ccc(N=Nc2ccccc2)c2ccccc12,0,0,0,0,0,0,-
